{"source": "PubChem BioAssay (NCATS)", "key": {"[1]": {"test": "Validation qHTS assay for inhibitors of Activation Induced Cytidine Deaminase (AID): UDG Counterscreen signal (AID 1347427); also: potency is read from the fitted curve at half-maximal effect", "method_in_brief": "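Counterscreen read of UDG activity (2 U/mL, 4/3x) in the FRET deamination format with AID (1 uM, 4/3x), DJC20/DJC23 substrates (250 nM, 4x), 4 h at room temperature. NaOH stop, fluorescence at 560 ex/665 em.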"}, "[2]": {"target": "Single-stranded DNA cytosine deaminase (Homo sapiens) (UniProt Q9GZX7)", "sequence (Q9GZX7 whole entry, looked up)": "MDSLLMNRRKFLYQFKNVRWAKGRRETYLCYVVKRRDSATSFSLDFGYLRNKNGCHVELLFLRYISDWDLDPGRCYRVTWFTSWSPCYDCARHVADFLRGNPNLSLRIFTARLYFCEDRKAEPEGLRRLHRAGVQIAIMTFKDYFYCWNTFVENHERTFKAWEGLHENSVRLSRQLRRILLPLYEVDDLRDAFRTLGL", "test": "Validation qHTS assay for inhibitors of Activation Induced Cytidine Deaminase (AID): AID signal (AID 1347429); also: potency is read from the fitted curve at half-maximal effect", "method_in_brief": "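Fluorescence at 540 nm excitation and 590 nm emission reports ssDNA cytosine deamination by AID, with UDG in the same well. Compound-treated reactions ran 4 hr at room temperature with DJC20/DJC23 substrate, followed by 30 min NaOH treatment.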"}, "[3]": {"test": "Confirmatory qHTS for VERO E6 Cytotoxicity Assay: Counterscreen for SARS-CoV-2 CPE Assay (AID 1508605; calls by dose curve; also: nearly all actives have a fitted effect of over 60% in size)"}, "[4]": {"test": "Primary qHTS for Huh7 cytotoxicity: counterscreen for inhibitors of MERS-S pseudotyped particle cell entry (AID 1479147; calls by dose curve)", "conditions": "outcome: at 57.1 µM (top of the series) unless noted"}, "[5]": {"test": "Primary qHTS for Vero E6 cytotoxicity: counterscreen for inhibitors of SARS-S pseudo-typed particle cell entry (AID 1479150; calls by dose curve)"}, "[6]": {"test": "Primary qHTS for inhibitors of MERS-S pseudo-typed particle cell entry (AID 1479149; calls by dose curve; also: nearly all actives have a fitted effect of over 60% in size)", "conditions": "outcome: at 57.1 µM (top of the series) unless noted"}, "[7]": {"test": "Primary qHTS for inhibitors of SARS-S pseudo-typed particle cell entry (AID 1479145; calls by dose curve; also: nearly all actives have a fitted effect of over 45% in size)", "conditions": "outcome: at 57.1 µM (top of the series) unless noted"}}, "note": "Records with an inconclusive call do not appear. Entries that show only a call come without a potency. Calls of active or inactive are those of the source. Unless noted, calls follow the shape of the dose curve; as a rule, active = well fitted curve in the direction sought with a large enough effect; inconclusive = small, poorly fitted or top-dose-only effect, or another doubt; inactive = no such curve, though single readings can be large; an effect the other way counts as inactive or inconclusive."}
{"smiles": "CCCC[N+]1(C)C2CC(OC(=O)[C@H](CO)c3ccccc3)CC1C1OC12", "note": "(stereo partly drawn)", "values": [{"measurement": "Potency", "setting": "[1]", "result": "inactive"}, {"measurement": "Potency", "setting": "[2]", "result": "inactive"}]}
{"smiles": "CCCn1c(=O)c2[nH]c(C3CCCC3)nc2n(CCCOC(=O)c2ccc(S(=O)(=O)F)cc2)c1=O", "values": [{"measurement": "Potency", "setting": "[2]", "result": "inactive"}]}
{"smiles": "COC(=O)N1CCN(C(=O)Cc2ccc(Cl)c(Cl)c2)C(CN2CCCC2)C1", "note": "(stereo not drawn)", "values": [{"measurement": "Potency", "setting": "[2]", "result": "inactive"}]}
{"smiles": "N=C(N)c1ccc(CS(=O)(=O)F)cc1", "values": [{"measurement": "Potency", "setting": "[2]", "result": "inactive"}]}
{"smiles": "CN1CC[C@@]2(C)c3cc(O)ccc3N(C)C12", "note": "(stereo partly drawn)", "values": [{"measurement": "Potency", "setting": "[2]", "result": "12.6 µM (active)"}]}
{"smiles": "C#CCN[C@H](C)Cc1ccccc1", "values": [{"measurement": "Potency", "setting": "[2]", "result": "inactive"}]}
{"smiles": "Cc1o[nH]c(=O)c1CC(N)C(=O)O", "note": "(stereo not drawn)", "values": [{"measurement": "Potency", "setting": "[2]", "result": "inactive"}]}
{"smiles": "CC(C)(C)c1cc(C=C(C#N)C#N)cc(C(C)(C)C)c1O", "values": [{"measurement": "Potency", "setting": "[1]", "result": "70.8 µM (active)"}, {"measurement": "Potency", "setting": "[2]", "result": "inactive"}]}
{"smiles": "CN1CCc2cccc(Cl)c2CC1", "values": [{"measurement": "Potency", "setting": "[2]", "result": "inactive"}]}
{"smiles": "COc1ccc2c(c1)/C(=C/c1cnc[nH]1)C(=O)N2", "values": [{"measurement": "Potency", "setting": "[2]", "result": "inactive"}]}
{"smiles": "CP(=O)(O)C1=CCNCC1", "values": [{"measurement": "Potency", "setting": "[1]", "result": "inactive"}, {"measurement": "Potency", "setting": "[2]", "result": "inactive"}]}
{"smiles": "CCOC(=O)c1ncn2c1[C@@H]1CCCN1C(=O)c1cc(OC)ccc1-2", "values": [{"measurement": "Potency", "setting": "[2]", "result": "inactive"}]}
{"smiles": "N#CCCN", "values": [{"measurement": "Potency", "setting": "[2]", "result": "inactive"}]}
{"smiles": "NC(N)=Nc1ccc2[nH]c3c(c2c1)C[C@@]1(O)[C@H]2Cc4ccc(O)c5c4[C@@]1(CCN2CC1CC1)[C@H]3O5", "values": [{"measurement": "Potency", "setting": "[1]", "result": "inactive"}, {"measurement": "Potency", "setting": "[2]", "result": "79.4 µM (active)"}]}
{"smiles": "N[C@@]1(C(=O)O)CC[C@@H](C(=O)O)C1", "values": [{"measurement": "Potency", "setting": "[1]", "result": "inactive"}, {"measurement": "Potency", "setting": "[2]", "result": "inactive"}]}
{"smiles": "CC(C)[C@@]1(NC(=O)[C@@H]2C[C@@H]3c4cccc5[nH]cc(c45)C[C@H]3N(C)C2)O[C@@]2(O)[C@@H]3CCCN3C(=O)[C@H](Cc3ccccc3)N2C1=O", "values": [{"measurement": "Potency", "setting": "[1]", "result": "inactive"}, {"measurement": "Potency", "setting": "[2]", "result": "inactive"}]}
{"smiles": "O=[N+]([O-])c1ccc2nc(N3CCNCC3)ccc2c1", "values": [{"measurement": "Potency", "setting": "[1]", "result": "inactive"}, {"measurement": "Potency", "setting": "[2]", "result": "inactive"}]}
{"smiles": "C/C(O)=C(\\C#N)C(=O)Nc1cc(Br)ccc1Br", "values": [{"measurement": "Potency", "setting": "[2]", "result": "inactive"}]}
{"smiles": "NC(N)=NOCC[C@H](N)C(=O)O", "values": [{"measurement": "Potency", "setting": "[1]", "result": "inactive"}, {"measurement": "Potency", "setting": "[2]", "result": "inactive"}]}
{"smiles": "N#C/C(=C/c1ccc(O)c(O)c1)C(N)=S", "values": [{"measurement": "Potency", "setting": "[2]", "result": "inactive"}]}
{"smiles": "NC(=O)c1ccc(OCC(O)CN2CC=C(c3ccc(F)cc3)CC2)cc1", "note": "(stereo not drawn)", "values": [{"measurement": "Potency", "setting": "[1]", "result": "inactive"}, {"measurement": "Potency", "setting": "[2]", "result": "inactive"}]}
{"smiles": "O=c1c2ccccc2[se]n1-c1ccccc1", "values": [{"measurement": "Potency", "setting": "[1]", "result": "inactive"}, {"measurement": "Potency", "setting": "[2]", "result": "inactive"}, {"measurement": "outcome", "setting": "[3]", "result": "inactive"}]}
{"smiles": "C=CCN1C[C@@H](C)N([C@H](c2ccc(C(=O)N(CC)CC)cc2)c2cccc(OC)c2)C[C@@H]1C", "values": [{"measurement": "Potency", "setting": "[2]", "result": "inactive"}]}
{"smiles": "NC(Cc1cc(O)c(O)cc1O)C(=O)O", "note": "(stereo not drawn)", "values": [{"measurement": "Potency", "setting": "[1]", "result": "inactive"}, {"measurement": "Potency", "setting": "[2]", "result": "3.98 µM (active)"}]}
{"smiles": "C[N+]1(C)CCc2cc3c(cc2[C@H]1[C@@H]1OC(=O)c2c1ccc1c2OCO1)OCO3", "values": [{"measurement": "Potency", "setting": "[1]", "result": "inactive"}, {"measurement": "Potency", "setting": "[2]", "result": "inactive"}]}
{"smiles": "CCCN(CCC)C1CCc2cccc(O)c2C1", "note": "(stereo not drawn)", "values": [{"measurement": "Potency", "setting": "[2]", "result": "inactive"}]}
{"smiles": "CN(C(=O)Cc1ccc(Cl)c(Cl)c1)C(CN1CCCC1)c1cccc(OCC(=O)O)c1", "note": "(stereo not drawn)", "values": [{"measurement": "Potency", "setting": "[2]", "result": "inactive"}]}
{"smiles": "Clc1ccc(N2CC3CCC(C2)N3)nn1", "values": [{"measurement": "Potency", "setting": "[2]", "result": "inactive"}]}
{"smiles": "NC(C(=O)O)c1cc(=O)[nH]o1", "note": "(stereo not drawn)", "values": [{"measurement": "Potency", "setting": "[2]", "result": "inactive"}]}
{"smiles": "C=CCN1CC[C@]23c4c5ccc(O)c4O[C@@H]2/C(=N/N=C2\\CC[C@@]4(O)C6Cc7ccc(O)c8c7[C@@]4(CCN6CC=C)[C@@H]2O8)CC[C@@]3(O)C1C5", "values": [{"measurement": "Potency", "setting": "[2]", "result": "inactive"}]}
{"smiles": "C[N+](C)(C)CC#CCOC(=O)Nc1cccc(Cl)c1", "values": [{"measurement": "Potency", "setting": "[1]", "result": "inactive"}, {"measurement": "Potency", "setting": "[2]", "result": "inactive"}]}
{"smiles": "CCN1C[C@@]2(COC)C3[C@@H](OC)C4[C@@H]1C3([C@@H]1C[C@]3(O)[C@H](OC(=O)c5ccccc5)[C@@H]1[C@]4(OC(C)=O)[C@@H](O)[C@@H]3OC)[C@H](OC)C[C@H]2O", "values": [{"measurement": "Potency", "setting": "[1]", "result": "inactive"}, {"measurement": "Potency", "setting": "[2]", "result": "inactive"}]}
{"smiles": "CCCN(CCC)[C@@H]1CCc2cccc(O)c2C1", "values": [{"measurement": "Potency", "setting": "[1]", "result": "inactive"}, {"measurement": "Potency", "setting": "[2]", "result": "inactive"}]}
{"smiles": "CC(C)NP(=O)(NC(C)C)OP(=O)(NC(C)C)NC(C)C", "values": [{"measurement": "Potency", "setting": "[2]", "result": "inactive"}]}
{"smiles": "CC[C@H]1CN2CC[C@H]1C[C@@H]2[C@@H](O)c1ccnc2ccc(OC)cc12", "values": [{"measurement": "outcome", "setting": "[4]", "result": "inactive"}, {"measurement": "Potency", "setting": "[5]", "result": "inactive"}, {"measurement": "outcome", "setting": "[3]", "result": "inactive"}]}
{"smiles": "Cc1ccccc1-n1c(CF)nc2ccc(N)cc2c1=O", "values": [{"measurement": "outcome", "setting": "[4]", "result": "inactive"}, {"measurement": "outcome", "setting": "[6]", "result": "inactive"}, {"measurement": "Potency", "setting": "[5]", "result": "inactive"}]}
{"smiles": "CCC1C(C)=NN=C(c2ccc(OC)c(OC)c2)c2cc(OC)c(OC)cc21", "note": "(stereo not drawn)", "values": [{"measurement": "outcome", "setting": "[7]", "result": "inactive"}, {"measurement": "outcome", "setting": "[4]", "result": "inactive"}, {"measurement": "outcome", "setting": "[6]", "result": "inactive"}, {"measurement": "Potency", "setting": "[5]", "result": "inactive"}]}
{"smiles": "ClC1C(Cl)C(Cl)C(Cl)C(Cl)C1Cl", "note": "(stereo not drawn)", "values": [{"measurement": "outcome", "setting": "[4]", "result": "inactive"}, {"measurement": "outcome", "setting": "[6]", "result": "inactive"}, {"measurement": "Potency", "setting": "[5]", "result": "inactive"}]}
{"smiles": "CC(N)Cc1ccc(O)cc1", "note": "(stereo not drawn)", "values": [{"measurement": "outcome", "setting": "[7]", "result": "inactive"}, {"measurement": "outcome", "setting": "[4]", "result": "inactive"}, {"measurement": "outcome", "setting": "[6]", "result": "inactive"}, {"measurement": "Potency", "setting": "[5]", "result": "inactive"}]}
{"smiles": "CCNCC(O)c1cccc(O)c1", "note": "(stereo not drawn)", "values": [{"measurement": "outcome", "setting": "[4]", "result": "inactive"}, {"measurement": "outcome", "setting": "[6]", "result": "inactive"}, {"measurement": "Potency", "setting": "[5]", "result": "inactive"}]}
{"smiles": "CCCCCCC(=O)O[C@H]1CC[C@H]2[C@@H]3CC[C@H]4CC(=O)C=C(C)[C@]4(C)[C@H]3CC[C@]12C", "values": [{"measurement": "outcome", "setting": "[4]", "result": "inactive"}, {"measurement": "outcome", "setting": "[6]", "result": "inactive"}, {"measurement": "Potency", "setting": "[5]", "result": "inactive"}]}
